# Active and inactive are the calls of the source. Rule as the data show it: active = inhibition of mean fluorescence above about 33%; inactive = the rest.
# Assay: blockers of bacterial quorum-sensing reporter fluorescence – flow cytometry, SAR analogs, SAR follow-up (AID 1014);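 also: Staphylococcus aureus RN6390 with RNAIII-GFP reporter stimulated by AIP; bacteria incubated with compound for 3 hours at 37 °C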
# Conditions: at 20 µM, stronger effect = higher value; inhibition of percent positive cells: measured here: percent reporter-positive cells
SMILES,inhibition of mean fluorescence,inhibition of percent positive cells [%]
O=C(NCC(c1cccnc1)N1CCN(c2ccccc2F)CC1)c1ccccc1F (configuration not stated),-1.3% (inactive),-0.4
CCc1ccc(S(=O)(=O)c2n[nH]n3c2nc(=O)c2ccccc23)cc1,87.7% (active),53.5
CCOc1ccc(Nc2nc3c(S(=O)(=O)c4ccc(C(C)C)cc4)nnn3c3ccccc23)cc1,-3.7% (inactive),-0.1
O=C(NC1CCCCC1)C(c1cc2c(cc1[N+](=O)[O-])OCO2)N1CCCCC1 (configuration not stated),12% (inactive),-0.2
O=C(NCC(c1cccnc1)N1CCN(Cc2ccccc2)CC1)c1ccccc1 (configuration not stated),12.3% (inactive),-0.4
COc1ccc(Nc2nc3c(S(=O)(=O)c4ccccc4)nnn3c3ccccc23)cc1,-5.6% (inactive),-0.4
O=C(O)c1ccccc1Nc1cn2ncc([N+](=O)[O-])c2c(=O)[nH]1,-1.7% (inactive),-0.3
CC1CCCN(C(C(=O)Nc2ccc(C(C)C)cc2)c2ccc3c(c2)OCO3)C1 (configuration not stated),23.8% (inactive),0.5
O=C(NC1CCCC1)C(c1cc2c(cc1[N+](=O)[O-])OCO2)N1CCN(c2ccccc2)CC1 (configuration not stated),-13.2% (inactive),-1.6
O=C(CN1CC(=O)Oc2ccccc21)Nc1ccc2c(c1)OCO2,-25.8% (inactive),-0.2
O=C(CN1C(=O)c2ccccc2C1=O)N=C1NC(=O)CS1,3.2% (inactive),-1.2
O=C(NCC(c1cccnc1)N1CCN(c2ccccc2)CC1)c1ccccc1F (configuration not stated),-31.8% (inactive),-1.7
CC(C)(C)c1ccc(S(=O)(=O)c2n[nH]n3c2nc(=O)c2ccccc23)cc1,13.3% (inactive),-1.8
Nc1c(Nc2ccccc2C(=O)O)c2ccccc2oc1=O,0% (inactive),-2.2
CCOC(=O)c1cnc2ccc(OC)cc2c1Nc1ccccc1C(=O)O,-23.9% (inactive),-1.3
O=C(Nc1ccc2c(c1)OCCO2)C(c1ccccc1)N1CCOCC1 (configuration not stated),9.5% (inactive),2.3
CC(C)c1ccc(NC(=O)C(c2ccc3c(c2)OCO3)N2CCc3ccccc32)cc1 (configuration not stated),26.3% (inactive),-1.6
CC1CCN(CCC(=O)Nc2ccc3c(c2)OCO3)CC1,10% (inactive),1.6

SMILES,inhibition of mean fluorescence,inhibition of percent positive cells [%]
CCOc1ccc(Nc2nc3c(S(=O)(=O)c4ccccc4)nnn3c3ccccc23)cc1,-16.3% (inactive),-0.2
O=C(NCCN1CCN(c2ccccc2)CC1)c1cccc(Cl)c1,-5.6% (inactive),0
COc1ccc(Nc2nc3c(S(=O)(=O)c4ccc(C)cc4)nnn3c3ccccc23)cc1,4.9% (inactive),-0.8
COC(=O)c1c(C)oc2cc(Br)c(O)cc12,-18% (inactive),-1
N#Cc1c(NC(=O)c2cc3ccccc3c(=O)o2)sc2c1CCCCCC2,-18.3% (inactive),0.2
COc1ccc(Nc2nc3c(S(=O)(=O)c4ccc(Br)cc4)nnn3c3ccccc23)cc1,2.8% (inactive),-0.8
COc1ccc(C(=O)N2CCC(C(=O)Nc3ccc4c(c3)OCO4)CC2)cc1,-3.1% (inactive),0
CCOC(=O)c1c(-c2ccccc2)oc2ccc(O)cc12,13.3% (inactive),-0.9
CC(C)c1ccc(S(=O)(=O)c2nnn3c2nc(N)c2ccccc23)cc1,11.1% (inactive),0.3
Cc1ccc(S(=O)(=O)c2nnn3c2nc(Nc2ccc(Oc4ccccc4)cc2)c2ccccc23)cc1,-5% (inactive),0
CC1CCCN(C(C(=O)Nc2ccc3c(c2)OCO3)c2ccccc2)C1 (configuration not stated),81.5% (active),81.9
COc1ccc(C(=O)NCC(c2cccnc2)N2CCN(c3ccccc3F)CC2)cc1 (configuration not stated),-7.6% (inactive),-0.9
O=C(NCC(c1cccnc1)N1CCN(c2ccc(F)cc2)CC1)c1ccccc1 (configuration not stated),10% (inactive),-0.2
COc1cccc(Nc2c(F)c(OC)c(F)c(F)c2C(=O)O)c1,-6.6% (inactive),0
COc1cccc(C(=O)NCC(c2cccnc2)N2CCN(c3ccc(F)cc3)CC2)c1 (configuration not stated),8.6% (inactive),0
O=C(CSc1cn(CC(=O)N2CCCCC2)c2ccccc12)Nc1ccc2c(c1)OCO2,-6.3% (inactive),-0.1
CC1CCN(c2c(NCC3CCC(C(=O)NCc4ccc5c(c4)OCO5)CC3)c(=O)c2=O)CC1 (configuration not stated),-24.3% (inactive),-0.6
CC1CCc2nn(CC(=O)Nc3ccc4c(c3)OCCO4)cc2C1 (configuration not stated),4.5% (inactive),0
